Screening data from PubChem.
KB-V1 MDR tox: KB-V1 MDR subline cytotoxicity; 400,000 tested, 3.4% active; Potency, µM (titrated, usually from 46.1 µM), most hits filed as cytotoxic; KB-V1 MDR cells viability, CellTiter-Glo, 72 h; AID 1347076; further: potency means the concentration at half of the fitted maximal effect; nearly all actives have a fitted effect of over 60% in size
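Readout: CellTiter-Glo luminescence, 10 min after addition. Cells: KB-V1 MDR subline, 72 h at 37 degrees C with compound. Analysis: corrected, normalized data fitted to concentration-effect curves.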
Nrf2 block: Nrf2 pathway inhibition | A549 ARE-Fluc reporter, luciferase luminescence, 18-24 h | Potency, µM (top dose mostly 46 µM), for the others: at the top dose activity change, negative = inhibition, most hits filed as inhibitors | 360,000 tested, 2.1% active | AID 504444; further: potency means the concentration at half of the fitted maximal effect; nearly all actives have a fitted effect of over 60% in size
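A549 ARE_Fluc cells, 5000/well, 5% FBS OPTI-MEM; compounds in dose-response, 18-24 h at 37 °C/5% CO2; CellTiter-Fluor viability read (Ex 405/Em 525), then BugLite luciferase luminescence = Nrf2 activity.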
KB-3-1 cytotox: kills parental KB-3-1 adenocarcinoma cells. KB-3-1 viability, CellTiter-Glo ATP luminescence, 72 h. Potency, µM (highest dose often 46.1 µM), actives largely listed as cytotoxic. 400,000 tested, 1.4% active; further: potency means the concentration at half of the fitted maximal effect; nearly all actives have a fitted effect of over 60% in size
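Viability of parental KB-3-1 cells, measured by CellTiter-Glo luminescence, followed a 72 h incubation at 37 °C with pinned compounds in phenol-red-free DMEM containing 10% FBS.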
Giardia kill: kills Giardia lamblia; activity change, % at 7.66 µM, hits read low; 340,000 tested, 0.15% active; Giardia lamblia trophozoite viability; AID 540267; in the data active means activity change below about -80%; inconclusive means between about -30% and that limit;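 further: parasites exposed to compound for two days anaerobically before the ATP read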
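Giardia trophozoites, 100 cells per well, were exposed to compounds for 48 hrs at 37 deg C under anaerobic conditions; viability was then read as ATP content by bioluminescence after 15-30 min at room temperature.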
PI4K2A block: blocks human PI4K2A kinase activity | Q9BTU6 | purified PI4K2A, ADP-Glo luminescence, 1 h; hits give low values | activity change, negative = inhibition, % at 76.9 µM | 420,000 tested, 0.13% active; in the data active means activity change below about -50%; inconclusive means mostly about -30% to -49%;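 further: -100% = wells without enzyme as full effect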
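PI4K2A activity was measured by ADP-Glo luminescence: enzyme (4 ug/mL stock) and phosphatidylinositol (1.2 mM stock) in Tris pH 7.5/MgCl2/EGTA/Triton X-100 buffer were reacted with ATP (300 microM stock) for one hour at ambient temperature.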
A549 tox-1: A549 cytotoxicity, counter-screen for Nrf2 inhibitors. A549 ARE-Fluc cells, CellTiter-Fluor viability, 18-24 h. Potency, µM (highest dose often 46 µM), inactives show top-dose activity change, negative = cytotoxicity, actives largely listed as inhibitors. 390,000 tested, 0.16% active. AID 504648; further: potency means the concentration at half of the fitted maximal effect
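Cytotoxicity counterscreen: CellTiter-Fluor fluorescence was measured in A549 ARE_Fluc cells after 18-24 h of compound exposure in a concentration series. The subsequent BugLite luminescent read reports ARE-luciferase activity.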
FLuc enzyme inh: blocks purified firefly luciferase in Nrf2 counterscreen | 1,400 tested, 4% active | shares compounds with Nrf2 block | purified firefly luciferase, luminescence inhibition | Potency, µM (titrated, usually from 57.5 µM), inactives show at the highest dose activity change, negative = inhibition, most hits filed as inhibitors; further: potency means the concentration at half of the fitted maximal effect; nearly all actives have a fitted effect of over 65% in size
Target sequence (P08659 whole entry, looked up): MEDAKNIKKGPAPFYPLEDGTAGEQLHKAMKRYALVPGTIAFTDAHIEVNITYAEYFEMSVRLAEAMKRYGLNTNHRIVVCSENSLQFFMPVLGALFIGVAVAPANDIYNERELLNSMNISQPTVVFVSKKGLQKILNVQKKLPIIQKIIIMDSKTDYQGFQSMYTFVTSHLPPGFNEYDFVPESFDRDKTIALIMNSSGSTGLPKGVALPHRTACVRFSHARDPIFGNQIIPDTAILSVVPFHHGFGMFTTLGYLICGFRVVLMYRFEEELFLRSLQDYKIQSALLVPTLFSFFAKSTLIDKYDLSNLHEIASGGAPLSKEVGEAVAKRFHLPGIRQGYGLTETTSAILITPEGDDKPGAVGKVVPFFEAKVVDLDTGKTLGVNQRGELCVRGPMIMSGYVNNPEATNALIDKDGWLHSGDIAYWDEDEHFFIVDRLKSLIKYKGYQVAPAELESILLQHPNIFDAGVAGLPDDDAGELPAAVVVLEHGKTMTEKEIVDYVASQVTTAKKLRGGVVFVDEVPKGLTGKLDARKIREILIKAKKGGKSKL
A549 tox-2: counter-screen for Nrf2 inhibitors: cytotoxicity in A549 ARE cells; shares compounds with Nrf2 block; A549 ARE-Fluc cells, cytotoxicity counterscreen; Potency, µM (titrated, usually from 46.1 µM), for inactives: at the highest dose activity change, negative = cytotoxicity, usual class: inhibitors; 1,400 tested, 2% active; AID 720523;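 further: potency means the concentration at half of the fitted maximal effect; cells exposed to compounds for 18 to 24 hours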
ARE-Fluc inh: confirmation of Nrf2 inhibitors in A549 ARE reporter cells; 1,400 tested, 74% active; Potency, µM (titrated, usually from 46.1 µM), inactives show top-dose activity change, negative = inhibition, actives largely listed as inhibitors; shares compounds with Nrf2 block; A549 ARE-firefly luciferase reporter, luminescence; further: potency means the concentration at half of the fitted maximal effect; nearly all actives have a fitted effect of over 65% in size
Numbers without * were called inactive; i = inactive; ? = inconclusive; . = no result shown. Shown are actives, neighbours in structure and some others; about 5.7% of the full set was active somewhere. Unless noted, the call rests on the fitted dose curve; in most records, active means well fitted curve in the direction sought with a large enough effect; inconclusive means small, poorly fitted or top-dose-only effect, or another doubt; inactive means no such curve, though single readings can be large; an effect the other way counts as inactive or inconclusive. Unless noted, on the % scale 0 is the no-effect control and ±100 the full control effect.

SMILES	KB-V1 MDR tox	Nrf2 block	KB-3-1 cytotox	Giardia kill	PI4K2A block	A549 tox-1	FLuc enzyme inh	A549 tox-2	ARE-Fluc inh
Cc1ccccc1N(C)C(=O)Cn1nnc(-c2ccccc2F)n1	.	.	.	.	-3	.	.	.	.
COc1ccc(CCNC(=O)COc2ccc(N(C)S(=O)(=O)c3ccc(Cl)cc3)cc2)cc1	?	3.7µM*	?	5	-6	-4%	-1%	-7%	18µM*
O=C(Nc1cccc2c1CCCC2)c1ccc(Cl)c([N+](=O)[O-])c1	?	2%	?	6	2	-4%	.	.	.
O=C(CNc1cc(S(=O)(=O)N2CCCC2)ccc1OCC(F)(F)F)Nc1ccc(SC(F)F)cc1	i	5.2µM*	i	8	-2	?	-3%	-19%	?
Oc1ccc(N2CCN(C(c3ccc(Cl)cc3)c3nnnn3Cc3ccc(F)cc3)CC2)cc1 (centres undefined)	i	-17%	?	13	.	-13%	.	.	.
Cc1oc(-c2ccccc2)nc1CCC(=O)c1ccc(CC2SC(=O)NC2=O)cc1 (centres undefined)	.	.	.	.	0	.	.	.	.
CCCCNC(=O)C[C@H]1C[C@@]2(C(=O)OC)C(=C[C@H](C3CCCC3)O[C@@H]2C)N(CCc2ccc(OC)c(OC)c2)C1=O	.	.	.	.	0	.	.	.	.
Nc1nc2ccc(Cl)cc2cc1C(=O)NCCc1ccc(Cl)cc1Cl	?	.	i	.	-7	.	.	.	.
CCc1ccc(/C=C/C(=O)NC2=NCCS2)cc1	.	.	.	.	-4	.	.	.	.
CCOC(=O)C1CCCN(S(=O)(=O)c2ccc(S(=O)(=O)N3CCCC3)cc2)C1 (centres undefined)	i	8.2µM*	i	-7	1	-15%	3%	-3%	?
COC(=O)c1c(NC(=O)c2cccs2)sc2c1CCC(C)C2 (centres undefined)	i	?	i	-8	11	11%	.	.	.
Fc1ccc(Nc2nc3nonc3nc2Nc2cccc(C(F)(F)F)c2)cc1	.	1.5µM*	.	.	0	8.2µM*	-23%	5.8µM*	1µM*
CC(=O)OCC(=O)C1(O)CCC2C3CCC4=CC(=O)C=CC4(C)C3(F)C(O)CC21C (centres undefined)	i	0.01µM*	i	13	6	-5%	1%	-2%	0.013µM*
COc1cc(N(C)C)c(OC)cc1C=O	i	.	i	.	.	.	.	.	.
Cc1cc(OCc2nc(N)nc(N)c2-c2ccc(Cl)c(Cl)c2)ccc1[N+](=O)[O-]	1µM*	8.2µM*	2.1µM*	4	0	17%	-10%	-4%	15µM*
Cc1ccc(NC(=O)CSc2nc(-c3ccco3)cc(C(F)(F)F)n2)cc1	?	7%	?	.	4	-4%	.	.	.
O=C(Nc1c(C(=O)N2CCN(c3ccccc3F)CC2)oc2ccccc12)c1cccc(F)c1	i	-17%	i	.	1	22%	.	.	.
CC1CC(C)C(=O)C(C(CC2CC(=O)NC(=O)C2)OC(=O)CC(=O)c2ccccc2)C1 (centres undefined)	?	5.2µM*	2.6µM*	?	3	?	2%	-19%	0.21µM*
CC12Cc3ccc4ccccc4c3C=C1C[N+](C)(C)C2 (centres undefined)	i	1.3µM*	i	17	-9	-19%	0%	-7%	18µM*
CC1(C)CC(=O)C=C(Nc2ccccc2NC(=O)c2cc(F)ccc2F)C1	.	.	.	.	2	.	.	.	.
CC1=Nc2cc(C(=O)NCCc3ccc(Cl)cc3)ccc2Sc2ccc(C)cc21	.	5.2µM*	.	.	4	?	-9%	-26%	21µM*
CC(C)CC(=O)N1CCN(S(=O)(=O)c2ccc(C3CCCCC3)cc2)CC1	?	8.2µM*	?	7	4	-16%	2%	-5%	?
COC(=O)c1ccccc1-c1c2ccc(=N)cc-2oc2cc(N)ccc12	i	1.2µM*	1.3µM*	9	-1	-11%	3%	-6%	8.2µM*
CCCCCCCCN1C(=O)[C@@H](CC(=O)NCc2cccc(C(F)(F)F)c2)C[C@@]2(C(=O)OC)C1=C[C@H](COCc1ccccc1)O[C@@H]2C	.	.	.	.	3	.	.	.	.
O=C(c1ccc(Br)o1)N1CCN(C/C=C/c2ccccc2)CC1	i	5%	i	-6	0	-1%	.	.	.
SMILES	KB-V1 MDR tox	Nrf2 block	KB-3-1 cytotox	Giardia kill	PI4K2A block	A549 tox-1	FLuc enzyme inh	A549 tox-2	ARE-Fluc inh
CCOc1ccc(S(=O)(=O)N(C)c2ccc(OCC(=O)Nc3nc4ccccc4s3)cc2)cc1	?	2.3µM*	?	4	-2	-12%	2%	-2%	9.2µM*
CCOc1ccc(S(=O)(=O)NCc2ccncc2)cc1	0.65µM*	0.41µM*	0.82µM*	-9	-2	-29%	0%	-9%	0.65µM*
Nc1ccc(-c2cc3ccccc3c(=O)o2)cc1	i	?	i	-9	8	-1%	1.5µM*	-3%	2.3µM*
CN(C)c1nc(-c2ccccn2)nnc1-c1ccccc1	?	?	?	-8	-23	?	-2%	-13%	12µM*
CCOc1ccc(OCc2ccc(C(=O)NN=Cc3ccc[nH]3)cc2)cc1	i	1.8µM*	2.3µM*	-13	1	?	-10%	?	1.8µM*
O=C(O)c1c(C(=O)O)c(-c2ccc(Cl)c(Cl)c2)n2c1CSC2	i	5%	i	-20	0	1%	.	.	.
CCN(CC)S(=O)(=O)c1ccc(NC(=O)c2ccc(CN3CCOCC3)cc2)cc1	?	3.7µM*	3.3µM*	25	1	-4%	1%	-7%	3.7µM*
CN(c1ccccc1C(=O)Nc1ccc(S(=O)(=O)N2CCCC2)cc1)S(C)(=O)=O	i	-5%	i	-6	0	-5%	.	.	.
COc1ccc(Br)cc1C(=O)Nc1ccccc1N1CCN(C(=O)c2ccccc2)CC1	?	?	i	42	-2	1%	.	.	.
C/C(Cl)=C\Cn1c(N2CCCC2)nc2c1c(=O)n(C)c(=O)n2C	i	?	i	5	4	-10%	.	.	.
COc1ccc(N2CCN(C(=O)Cc3ccc(-n4c(=O)[nH]c5ccccc5c4=O)cc3)CC2)cc1	i	?	i	-8	1	4%	.	.	.
